Results published in PubChem BioAssay (NCI).
This is part of a sample that, as a whole, favours compounds with a hit. Of some 79,000 tested, about 15% had one in any assay. A number with no mark means an inactive call. Activity calls are given as the source filed them. Cut-off read from the data, not from the text of the source: active = growth inhibition above about 70%; inactive = the rest.

Assays:
[1] = NCI Yeast Anticancer Drug Screen. Data for the rad50 strain (AID 155);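 note: 0% = growth of vehicle-only cultures of the same strain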; details: S. cerevisiae rad50 strain growth inhibition; at 50.0 µM; hits give high values
Summary of the method: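 A DNA repair-deficient yeast mutant serves as the test organism; compound-induced growth inhibition is calculated against vehicle-treated cells.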

[2] = NCI Yeast Anticancer Drug Screen. Data for the mec2-1 strain (AID 157); details: S. cerevisiae mec2-1 strain, at 50.0 µM, hits give high values
Summary of the method: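 Readout is yeast growth inhibition, normalised to vehicle-treated controls, in the mec2-1 strain exposed to compound.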

[3] = NCI Yeast Anticancer Drug Screen. Data for the sgs1 mgt1 strain (AID 161);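 note: 0% = growth of cultures given vehicle only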; details: S. cerevisiae sgs1 mgt1 strain, at 50.0 µM, hits give high values
Summary of the method: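 Growth of a repair-deficient yeast mutant was monitored after compound treatment and expressed as inhibition relative to vehicle-treated cultures.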

[4] = NCI Yeast Anticancer Drug Screen. Data for the cln2 rad14 strain (AID 165);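 note: 0% = growth equal to vehicle treated cultures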; details: S. cerevisiae cln2 rad14 strain, at 50.0 µM, hits give high values
Summary of the method: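 Relative to vehicle controls, growth inhibition of compound-treated cln2 rad14 yeast was recorded.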

[5] = NCI Yeast Anticancer Drug Screen. Data for the bub3 strain (AID 167); details: S. cerevisiae bub3 mutant strain, at 50.0 µM, hits give high values
Summary of the method: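 Inhibition values come from growth of compound-treated mutant yeast normalised to vehicle-treated controls.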

[6] = NCI Yeast Anticancer Drug Screen. Data for the mlh1 rad18 strain (AID 175); details: S. cerevisiae mlh1 rad18 strain growth inhibition; at 50.0 µM; hits give high values
Summary of the method: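 Test agents were incubated with a yeast strain of defined genotype (DNA damage repair defect). Inhibition of growth was derived by comparison with vehicle-exposed cultures.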

Row | Structure (SMILES) | growth inhibition [1] | growth inhibition [2] | growth inhibition [3] | growth inhibition [4] | growth inhibition [5] | growth inhibition [6]
1 | C/C=C/C1OCC(C)([N+](=O)[O-])CO1 (configuration not stated) | 23.5% | 10.1% | 19.4% | 12.5% | -1.35% | 31.1%
2 | CC(C)=CCSC(N)N | 14.4% | 21.1% | 24.1% | 9.35% | 17.4% | -1.7%
3 | CCOC(=O)C(=CNc1cccc(N)n1)C(=O)OCC | -3.35% | -17.9% | 28% | -8.55% | 20.4% | 5.75%
4 | O=C(CCN1CCCCC1)c1cc(Cl)ccc1Cl | 88.4% (active) | 68.4% | 93.1% (active) | 62.5% | 91% (active) | 80.2% (active)
5 | O/N=C1\CCCC\C1=N/O | 6.55% | -9.8% | -8.35% | -3.1% | 8.95% | -4.25%
6 | COC(=O)C(=O)/C(=C\N1C(=O)CC(=O)NC1=S)C(=O)c1ccc([N+](=O)[O-])cc1 | 17.9% | -0.4% | 9.6% | 1.5% | -5.25% | 6%
7 | CCCCCCCC(=O)N1C2CN3C4=C(C(=O)C(N)=C(C)C4=O)C(COC(N)=O)C3(OC)C21 (configuration not stated) | 18.6% | 13.1% | 30.4% | 20.8% | 19.1% | 47.1%
8 | CC(C)=NNC(=O)c1ccccc1CC(O)(c1ccccc1)c1ccccc1 | 22.1% | 5.25% | 10.2% | -35.6% | -24.4% | 15.2%
9 | COc1ccc(OC)c(NC(=O)SC(C)C)c1 | -5.3% | -21.8% | -9.45% | 0.15% | 18.2% | -3.65%
10 | O=C1CC2c3ccccc3C(O)(CC1=O)c1ccccc12 | 16.2% | 6.7% | 11.7% | 15.2% | -16.6% | 19.2%
11 | COC(=O)c1cc(C(=O)OC)c(C(=O)OC)cc1C(=O)OC | -1.35% | -1.25% | 15.8% | -37.8% | 4.2% | 22.1%
12 | Cc1cccc(-c2nnc(-c3cccc4ccccc34)o2)c1 | 8.8% | -28.8% | 43.8% | 14.3% | 26.5% | 13.4%
13 | C=CCOCn1ccc(=O)[nH]c1=O | 4.35% | -3.05% | 5.85% | 3% | 3.2% | -3.05%
14 | OCc1nc2ccccc2[nH]1 | 5.6% | -4.5% | -3.55% | -27.2% | 14.1% | 3.3%
15 | O=CNC(NC=O)c1ccccc1[N+](=O)[O-] | 29.9% | 20.8% | 30.1% | 0.65% | 52.5% | 28.6%
16 | CSC1(C)CC2C(CC1N1CCOCC1)C2(C)C (configuration not stated) | -28.4% | -33.9% | -41.6% | -14.2% | -33.4% | -26.2%
17 | COC(=O)c1c([N+](=O)[O-])ncn1[C@H]1OC[C@@H](OC(C)=O)[C@@H](OC(C)=O)[C@@H]1OC(C)=O | -24.8% | -8.6% | -20.9% | -0.8% | -5.5% | 1.55%
18 | CCCCCCCCCCCCCCOc1ccc(S(=O)(=O)/N=C(\N)NC(N)=NCCCCCCCCCC)cc1 | 30.2% | -9.6% | 10.2% | -21.1% | -2.2% | 2.15%
19 | CC(C)(c1ccc(C(=O)O)cc1)c1ccc(C(=O)O)cc1 | -1.65% | 5.05% | -1.1% | -5.7% | -14.5% | -9.15%
20 | CCCCCCCCCCCCCCCC(=O)OCC(O)CO (configuration not stated) | -28.4% | -0.35% | -6.25% | -167% | -11% | 1.1%
21 | Clc1ccc2c(c1)C(Nc1cc3c4ccccc4ccc3c3ccccc13)c1cc(Cl)cc(Cl)c1-2 (configuration not stated) | 51.2% | -1.25% | 22.6% | 21.1% | 9.3% | 12.2%

Row | Structure (SMILES) | growth inhibition [1] | growth inhibition [2] | growth inhibition [3] | growth inhibition [4] | growth inhibition [5] | growth inhibition [6]
22 | CC(=O)c1ccc(C(C)=O)c(OCc2ccccc2)c1 | -4.45% | -12.4% | -8.25% | -27.9% | -5.95% | -5.05%
23 | CC(C)OC(=O)/C=C/C(=O)OC(C)C (tested in a mixture with another compound) | -13.1% | -6.9% | -13.6% | -20.4% | -13.8% | -23.1%
24 | Cc1cc(=O)[nH]c(Nc2nc3ccccc3[nH]2)n1 | 1.1% | -0.75% | 6.7% | 20.8% | -1.4% | 5.9%
25 | N#Cc1cc2c3ccccc3ncc2c2ccccc12 | 0.95% | 16.4% | -3% | -1.1% | -1.7% | -6%
26 | C=C1C(=O)SC(=NCc2ccccc2)N1C | 24.4% | 16.4% | 19.9% | 19.9% | 0% | 25.8%
27 | CC(C)OC(=O)Nc1ccc(F)c(F)c1 | 24.9% | -16.8% | 2.6% | -2.8% | 6.85% | 20.1%
28 | CN(C)c1cccc([N+](=O)[O-])c1 | -54.5% | -11% | -44.6% | -32.5% | -35.4% | -48.8%
29 | O=[N+]([O-])c1ccc(/C=C/[P+](c2ccccc2)(c2ccccc2)c2ccccc2)o1 | 94.2% (active) | 97.5% (active) | 89.5% (active) | 83.5% (active) | 95.8% (active) | 93.7% (active)
30 | COc1ccc2nc(NC(=O)C(=O)C(C(=O)c3ccccc3-c3ccccc3)C3OC(=O)c4ccccc43)sc2c1 (configuration not stated) | -3.6% | 9.75% | -14.2% | 0.7% | -1.1% | -16.1%
31 | CCOc1ccc(C(=O)CCC(=O)Nc2ccc(Br)cc2)cc1 | 13.1% | 5.8% | 13.1% | -7.3% | 8.75% | 20.4%
32 | O=C(CC/[N+]([O-])=C/c1ccccc1)OCc1ccccc1 | 24.9% | 20.8% | 1.3% | 12% | 21.8% | 52.5%
33 | CC(=O)NC(C)Cc1ccc(C(=O)O)cc1 (configuration not stated) | 13.9% | -6.25% | -8.5% | -36.4% | -4.5% | 12.6%
34 | NC(=O)N=Nc1ccc(Br)cc1 | 9.8% | 7.05% | -7.85% | -11.7% | -3.55% | 18.3%
35 | S=C1NCC(c2ccccc2)CN1 | 0.5% | 1.65% | -2.55% | 19.9% | -7.95% | -5.9%
36 | S=C1Cc2c(-c3ccc(Br)cc3)cc(-c3ccccc3)nc2-c2ccccc2N1 | 19.9% | 14.7% | 23.4% | 20.6% | 22.9% | 23.2%
37 | COc1ccc(NC(=O)CSc2nnc(-c3ccc(NC(C)=O)cc3)o2)cc1 | 22.5% | 2.2% | 35.6% | 22.2% | 36% | 0.55%
38 | O=C(OC1OC(COCc2ccccc2)C(OCc2ccccc2)C1OCc1ccccc1)c1ccc([N+](=O)[O-])cc1 (configuration not stated) | 25.2% | -12.2% | 16.2% | -26.1% | -5.3% | -1.35%
39 | C/C(=N/NC(N)=S)c1ccc[nH]1 | -18.1% | -14.2% | -3.75% | 20.9% | -39% | -10.4%
40 | COc1ccc2c(c1)CCN1CCc3ccccc3CC21 (configuration not stated) | 30.6% | 43.4% | 58.5% | 45.9% | 53.4% | 42.6%
41 | OC1CCCC2OC2CC1 (configuration not stated) | 0.4% | 6.55% | -9.5% | 11.7% | 7.25% | 13.9%
42 | CC(C)(CCCCC(C)(C)NC1=NCCO1)NC1=NCCO1 | -0.2% | -8.8% | 9.9% | -20.6% | -4.45% | -9.4%
